Among the test systems are RPMI-8226 leukemia; OVCAR-8 ovarian; OVCAR-5 ovarian; OVCAR-4 ovarian; SK-OV-3 ovarian; IGROV1 ovarian; OVCAR-3 ovarian; NCI/ADR-RES ovarian; HS 578T breast.
Assay in all cases: NCI-60 one-dose screen, 48 h (100 = growth as untreated, 0 = no growth, -100 = all killed)
Common to all, as to settings: 10 µM unless noted

Compounds without any hit were thinned out: in the full panel of roughly 83,000, 20% have a hit.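 In brief: 96-well plates, 48 h treatment, single concentration, percent growth endpoint.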 Unmarked numbers belong to inactive results. Calls of active or inactive are those of the source. How the source made its calls: active means growth percent below 10; inactive means the rest.

With `COc1ccc2c(c1)sc1nc(-c3ccc(N(C)C)cc3)cn12`, the growth is 33% with RPMI-8226 leukemia; 95.2% in the test with OVCAR-8 ovarian; 98.8% with OVCAR-5 ovarian; 97.8% in the test on OVCAR-4 ovarian; 82.6% in the test with SK-OV-3 ovarian; 15.8% in the test with IGROV1 ovarian. In addition, the growth was 88.5% in the test with OVCAR-3 ovarian and 76.8% with NCI/ADR-RES ovarian.

As for `O=C(Nc1ccc(Cl)cc1)Nc1ccccc1CNc1nc(Nc2ccc(OCCN3CCCC3)cc2)ncc1Cl`, the growth is -24.2% (active) in the test with RPMI-8226 leukemia; 105% in the test with OVCAR-5 ovarian; -47.4% (active) in the test with OVCAR-4 ovarian; 91.6% with SK-OV-3 ovarian; 15.8% in the test on IGROV1 ovarian; -77.9% (active) in the test with OVCAR-3 ovarian. Also, the growth in the test on HS 578T breast is 96.4%; in the test on NCI/ADR-RES ovarian, -35.9% (active).

Consider `O=C(COc1cccc(/C=C2\Oc3ccc4ccccc4c3C2=O)c1)c1ccc(Cl)cc1`, for which the growth is 67.9% in the test on RPMI-8226 leukemia; 80% with OVCAR-8 ovarian; 108% in the test on OVCAR-5 ovarian; 85.3% in the test on OVCAR-4 ovarian; 95.6% with SK-OV-3 ovarian; 92.8% with HS 578T breast. The growth in the test on NCI/ADR-RES ovarian was 100%.

Take `COC(=O)C1(NC(=O)CNC(=O)OCc2ccccc2)CCCC1`: the growth with OVCAR-8 ovarian was 106%; in the test on OVCAR-5 ovarian, 103%; in the test with OVCAR-4 ovarian it was 98.3%; in the test with SK-OV-3 ovarian, 111%; with IGROV1 ovarian it was 115%; in the test on OVCAR-3 ovarian it was 149%. Also, the growth with HS 578T breast is 131%; in the test on NCI/ADR-RES ovarian, 111%.

For `O=C(COc1ccc(/C=C2\Oc3ccc4ccccc4c3C2=O)cc1)c1ccc([N+](=O)[O-])cc1`, the growth in the test on RPMI-8226 leukemia is 61.9%; in the test on OVCAR-8 ovarian, 91.1%; in the test with OVCAR-5 ovarian, 103%; with OVCAR-4 ovarian, 102%; in the test on SK-OV-3 ovarian it was 103%; with HS 578T breast, 105%. Further, in the test with NCI/ADR-RES ovarian, the growth was 101%.

In the case of `CN1CCN(CCCOc2ccc3ncnc(Nc4ccc(OCc5cccc(F)c5)c(Cl)c4)c3c2)CC1`, the growth in the test on RPMI-8226 leukemia was -24.6% (active); in the test on OVCAR-5 ovarian it was -59.4% (active); with OVCAR-4 ovarian it was -19.9% (active); in the test with SK-OV-3 ovarian, 12.4%; with IGROV1 ovarian it was -34.9% (active); in the test on OVCAR-3 ovarian, -6.29% (active). The growth with HS 578T breast was -19.3% (active); with NCI/ADR-RES ovarian it was 18.3%.

With `CN(C)CCCNc1nn2c(=O)c3ccccc3nc2c2ccccc12`, the growth is 48.8% in the test with RPMI-8226 leukemia; 80.9% in the test on OVCAR-5 ovarian; 77.4% with OVCAR-4 ovarian; 54.6% in the test with SK-OV-3 ovarian; -12.2% (active) in the test with IGROV1 ovarian; 57.7% in the test with OVCAR-3 ovarian. In addition, the growth was 61.6% in the test with HS 578T breast and 72.7% in the test on NCI/ADR-RES ovarian.

Take `Cc1c2oc3c(C)ccc(C(=O)OC(C)C4NC(=O)C(C(C)C)N(C)C(=O)CN(C)C(=O)C5CCCN5C(=O)C(C(C)C)NC4=O)c3nc-2c(C(=O)OC(C)C2NC(=O)C(C(C)C)N(C)C(=O)CN(C)C(=O)C3CCCN3C(=O)C(C(C)C)NC2=O)c(N)c1=O` (centres undefined): the growth in the test with OVCAR-5 ovarian is 14.6%; with SK-OV-3 ovarian it was 22.5%; in the test on IGROV1 ovarian it was 7.56% (active); with OVCAR-3 ovarian, 5.3% (active); with HS 578T breast it was -2.72% (active); in the test with NCI/ADR-RES ovarian it was 16.9%.

Take `N[C@H](CS)C(=O)O`: the growth in the test on RPMI-8226 leukemia is 101%; in the test with OVCAR-5 ovarian, 103%; in the test with OVCAR-4 ovarian it was 102%; with SK-OV-3 ovarian it was 107%; in the test with OVCAR-3 ovarian it was 122%; in the test with HS 578T breast, 115%. Moreover, the growth in the test on NCI/ADR-RES ovarian was 112%.

With `O=C(CN1CCN(c2ccc(Cl)cc2)CC1)N1CCN(c2nnc(-c3ccccc3)c(-c3ccccc3)n2)CC1`, the growth with RPMI-8226 leukemia was -23.4% (active); in the test with OVCAR-5 ovarian it was 86.4%; in the test on OVCAR-4 ovarian, 30.6%; with SK-OV-3 ovarian, 85%; with OVCAR-3 ovarian it was 40.9%; in the test on HS 578T breast, 62.6%. Also, the growth with NCI/ADR-RES ovarian was 39.2%.

On to `Cc1cc(C)c2c(N)c3cccc(C)c3nc2n1`, for which the growth was -35% (active) with RPMI-8226 leukemia; -22.9% (active) in the test on OVCAR-5 ovarian; 2.47% (active) in the test on OVCAR-4 ovarian; 2.68% (active) in the test on SK-OV-3 ovarian; -38.1% (active) in the test on IGROV1 ovarian; -35.7% (active) with OVCAR-3 ovarian. For the same molecule, the growth in the test with HS 578T breast is 73.2%; in the test with NCI/ADR-RES ovarian, -28.9% (active).

As for `CCN(CC)CCOCC[C@H]1CC[C@H]2[C@@H]3[C@H](C)Cc4cc(OS(N)(=O)=O)ccc4[C@H]3CC[C@]12C`, the growth in the test with RPMI-8226 leukemia is -56.4% (active); in the test with OVCAR-5 ovarian, -50.1% (active); in the test on OVCAR-4 ovarian, 8.49% (active); in the test with SK-OV-3 ovarian, -94.8% (active); in the test with OVCAR-3 ovarian it was -86.5% (active); in the test on HS 578T breast it was -44.6% (active). Further, in the test on NCI/ADR-RES ovarian, the growth was -70.2% (active).

`COc1ccc(N2CCN(CC(=O)N3CCN(c4nnc(-c5ccc(Cl)cc5)c(-c5ccc(Cl)cc5)n4)CC3)CC2)cc1`: the growth was -14.8% (active) in the test on RPMI-8226 leukemia; 91.6% in the test with OVCAR-5 ovarian; 55.5% with OVCAR-4 ovarian; 99.5% in the test with SK-OV-3 ovarian; 52% in the test on OVCAR-3 ovarian; 52.9% with HS 578T breast. For the same molecule, in the test on NCI/ADR-RES ovarian, the growth is 61.7%.

Turning to `CCCCCCCCCCCCC1CCCC(C)C1` (centres undefined), the growth is 99% in the test with RPMI-8226 leukemia; 102% in the test on OVCAR-8 ovarian; 105% in the test on OVCAR-5 ovarian; 99.7% in the test with SK-OV-3 ovarian; 91.6% with IGROV1 ovarian; 108% with OVCAR-3 ovarian. Also, the growth with HS 578T breast is 93.3%; in the test on NCI/ADR-RES ovarian, 95.3%.

These data come from PubChem BioAssay (NCI).
